{"source": "PubChem BioAssay AID1626", "about": "(SRMLSC, 2009)", "note": "Screen size: about 220,000 compounds; about 2,000 (0.91%) were called active. About 2% were inconclusive and are not listed. Rule as the data show it: inconclusive = inhibition above about 80% without an active follow-up result; inactive = below that; test concentration not stated here. Not all results are given here. Potency and affinity values are given separately."}
{"test": "M. tuberculosis H37Rv growth inhibitors, H37Rv strain (AID 1626);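 also: bacteria incubated seven days before Alamar blue readout; 0% = bacteria only wells and 100% = bacteria with antibiotic wells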", "settings": "hits give high values, concentration not given here"}
{"smiles": "COc1ccc(/C=N/NC(=O)C2C3CCCCC32)cc1OC", "note": "(centres undefined)", "inhibition": "1.66% (inactive)"}
{"smiles": "CCOc1ccc(Br)cc1S(=O)(=O)Nc1ccc(C(=O)Nc2ccc(C)cc2)cc1", "inhibition": "1.51% (inactive)"}
{"smiles": "CN1C(C(=O)NCC2CC2)CC2Cn3c(nc4cc5ccccc5cc43)C21", "note": "(centres undefined)", "inhibition": "-9.29% (inactive)"}
{"smiles": "N#CC(Nc1ccccc1)c1ccccc1OCc1ccccc1", "note": "(centres undefined)", "inhibition": "5.52% (inactive)"}
{"smiles": "COc1ccccc1NC(C#N)c1ccccc1OCc1ccccc1", "note": "(centres undefined)", "inhibition": "5.14% (inactive)"}
{"smiles": "CC(=O)n1c2ccccc2c2c1c1ccccc1n2C", "inhibition": "6.42% (inactive)"}
{"smiles": "CC(C)OC(=O)CC1C(=O)NCCN1C(=S)NC(=O)c1ccccc1", "note": "(centres undefined)", "inhibition": "3.87% (inactive)"}
{"smiles": "Cc1ccc(C)n1-c1ccc(N2CCOCC2)c(Br)c1", "inhibition": "4.43% (inactive)"}
{"smiles": "COC(=O)c1ccc(C(=O)OC)c(NC(=O)CN2CCN(c3ccc(OC)cc3)CC2)c1", "inhibition": "13.8% (inactive)"}
{"smiles": "COC(=O)c1ccc(C(=O)OC)c(NC(=O)CN2CCN(c3ccccc3OC)CC2)c1", "inhibition": "72.2% (inactive)"}
{"smiles": "O=C1OCc2cc(N=Nc3c(O)[nH]c(=O)[nH]c3=O)ccc21", "inhibition": "-9.19% (inactive)"}
{"smiles": "COc1c(/C=N/NS(=O)(=O)c2ccc(C)cc2)c(CCN(C)C(C)=O)cc2c1OCO2", "inhibition": "-0.76% (inactive)"}
{"smiles": "CCn1c(SCC(=O)c2cccs2)nnc1-c1ccco1", "inhibition": "-18.1% (inactive)"}
{"smiles": "Nc1nc(Nc2ccc(Cl)cc2)nc(NCc2ccco2)c1[N+](=O)[O-]", "inhibition": "18.8% (inactive)"}
{"smiles": "Cc1cccc(Nc2nc(N)c([N+](=O)[O-])c(NCc3ccco3)n2)c1", "inhibition": "22.5% (inactive)"}
{"smiles": "Cc1nn(C)c2c(=O)c(=O)c2n(C)[nH]1", "inhibition": "-3.16% (inactive)"}
{"smiles": "CC(C)CCNC(=O)c1onc(CSc2ccccc2)c1C(=O)NCCC(C)C", "inhibition": "19% (inactive)"}
{"smiles": "CCn1c(COc2ccc(C)cc2)nnc1SCC(=O)NNC(=O)c1ccc(OC)cc1", "inhibition": "4.68% (inactive)"}
{"smiles": "S=c1[nH]nc(-c2cccnc2)n1/N=C/c1ccccc1", "inhibition": "-12.5% (inactive)"}
{"smiles": "CCN1CCN(Cc2ccc(NC(=O)c3cc(NC(=O)c4nccnc4N)cc(OC)c3)cc2C(F)(F)F)CC1", "inhibition": "6.4% (inactive)"}
{"smiles": "CCN1CCN(Cc2ccc(NC(=O)c3cc(NC(=O)c4ccc5n[nH]nc5c4)cc(OC)c3)cc2C(F)(F)F)CC1", "inhibition": "-1.88% (inactive)"}
{"smiles": "CCN1CCN(Cc2ccc(NC(=O)c3ccc(C)c(NC(=O)c4ccc5n[nH]nc5c4)c3)cc2C(F)(F)F)CC1", "inhibition": "-11% (inactive)"}
{"smiles": "CCN1CCN(Cc2ccc(NC(=O)c3ccc(C)c(NC(=O)c4ccnnc4)c3)cc2C(F)(F)F)CC1", "inhibition": "-3.04% (inactive)"}
{"smiles": "CCN1CCN(Cc2ccc(NC(=O)c3cc(NC(=O)c4ccno4)cc(OC)c3)cc2C(F)(F)F)CC1", "inhibition": "14.6% (inactive)"}
{"smiles": "CCN1CCN(Cc2ccc(NC(=O)c3cc(NC(=O)N4CCNC4=O)cc(OC)c3)cc2C(F)(F)F)CC1", "inhibition": "-1.27% (inactive)"}
{"smiles": "Cc1cc(C)cc(NC(=O)CN2C(=O)NC(C)(c3ccccc3)C2=O)c1", "note": "(centres undefined)", "inhibition": "1.34% (inactive)"}
{"smiles": "COc1ccc(-c2nn(-c3ccccc3)cc2/C=C2/SC(=S)N(Cc3ccco3)C2=O)c(C)c1", "inhibition": "-0.21% (inactive)"}
{"smiles": "Cc1sc(NC(=O)c2ccccc2F)c(CN2CCCCC2)c1C", "inhibition": "7.51% (inactive)"}
{"smiles": "CCOc1ncccc1C(=O)OCC(=O)c1ccccc1", "inhibition": "-3.62% (inactive)"}
{"smiles": "COc1ccc(CNC(=O)COC(=O)C2=COCCO2)cc1", "inhibition": "46.3% (inactive)"}
{"smiles": "CCN(CC(=O)Nc1ccc(NC(C)=O)cc1)CC(=O)Nc1ccccc1C(=O)c1ccccc1", "inhibition": "2.54% (inactive)"}
{"smiles": "CC(=O)c1ccn(S(=O)(=O)c2ccccc2)c1", "inhibition": "4.75% (inactive)"}
{"smiles": "CC1(C)Cc2c(cnn2-c2ccccc2)-c2c1c1ccccc1n2CC(O)CCl", "note": "(centres undefined)", "inhibition": "2.97% (inactive)"}
{"smiles": "CC1(C)Cc2c(cnn2-c2ccccc2)-c2c1c1ccccc1n2CC(O)CBr", "note": "(centres undefined)", "inhibition": "8.54% (inactive)"}
{"smiles": "O=C(Nc1ccc(Cl)cn1)c1ccc(-c2ccc(Cl)c(Cl)c2)o1", "inhibition": "9.55% (inactive)"}
{"smiles": "COc1cc2nc(-c3ccccc3)nc(N3CCCC3)c2cc1OC", "inhibition": "7.03% (inactive)"}
{"smiles": "COc1cc2nc(Cl)nc(N3CCCCC3)c2cc1OC", "inhibition": "1.6% (inactive)"}
{"smiles": "O=c1c2ccccc2nc(SCc2ccncc2)n1CC1CCCO1", "note": "(centres undefined)", "inhibition": "4.12% (inactive)"}
{"smiles": "O=C(Nc1ccc(F)cc1F)Nc1ccc(F)cc1F", "inhibition": "-3.43% (inactive)"}
{"smiles": "CSc1ccccc1NC(=O)Nc1ccc(F)c(Cl)c1", "inhibition": "1.15% (inactive)"}
{"smiles": "O=C(Nc1ccc(F)cc1)Nc1csc2ccccc12", "inhibition": "57.9% (inactive)"}
{"smiles": "O=C(Nc1ccccc1)Nc1csc2ccccc12", "inhibition": "14.7% (inactive)"}
{"smiles": "CCc1ccc(C2C3=C(CC(C)(C)CC3=O)OC3=C2C(=O)CC(C)(C)C3)cc1", "inhibition": "-1.37% (inactive)"}
{"smiles": "O=c1[nH]c(/C=C\\c2cccnc2)c([N+](=O)[O-])c(=O)[nH]1", "inhibition": "-10.6% (inactive)"}
{"smiles": "C/C=C/C(=O)OCC(=O)Nc1nc2ccc(C)cc2s1", "inhibition": "-7.77% (inactive)"}
{"smiles": "COc1cccc(C(=O)NNC(=O)C2CC(C)=C(C)CC2C(=O)O)c1", "note": "(centres undefined)", "inhibition": "-6.84% (inactive)"}
{"smiles": "O=C(NC1CCSC1=O)c1ccc(Oc2ccc(F)cc2)nc1", "note": "(centres undefined)", "inhibition": "0.17% (inactive)"}
{"smiles": "CCCn1nc2cc(C(=O)NCC34CC5CC(CC(C5)C3)C4)ccc2c1OCC", "inhibition": "5.26% (inactive)"}
{"smiles": "COc1ccc(Br)cc1CNC(=O)C1CCN(S(=O)(=O)N2CCCC2)CC1", "inhibition": "-4.95% (inactive)"}
{"smiles": "CCS(=O)(=O)c1ccc(N=Nc2ccc(O)c3ncccc23)c(OC)c1", "inhibition": "-3.16% (inactive)"}
{"smiles": "COc1ccccc1N=Nc1[nH]c2ccc(C)cc2c1O", "inhibition": "9.9% (inactive)"}
{"smiles": "Cc1cccnc1NCc1ccc(O)c2ncccc12", "inhibition": "-8.13% (inactive)"}
{"smiles": "Cc1ccccc1NCc1ccc(O)c2ncccc12", "inhibition": "5.07% (inactive)"}
{"smiles": "Cc1ccc(S(=O)(=O)Nc2ccc(O)c3ncccc23)cc1", "inhibition": "-2.86% (inactive)"}
{"smiles": "Oc1ccc(N=Nc2ccc3c(c2)OCCO3)c2ncccc12", "inhibition": "41% (inactive)"}
{"smiles": "CCS(=O)(=O)c1ccc(OC)c(N=Nc2ccc(O)c3ncccc23)c1", "inhibition": "4.79% (inactive)"}
{"smiles": "Cc1ccc(NCc2ccc(O)c3ncccc23)cc1C", "inhibition": "9.65% (inactive)"}
{"smiles": "Cc1ccc(-c2nc(C=Nc3cccc(C)c3)c(O)o2)cc1", "inhibition": "1.48% (inactive)"}
{"smiles": "CCn1c(SCC(=O)Nc2cc(C)on2)nnc1-c1c[nH]c2ccccc12", "inhibition": "-1% (inactive)"}
